# From PubChem BioAssay (NCI)
# Compounds without any hit were thinned out: in the full panel of roughly 83,000, 20% have a hit.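 Each cell line was grown in a 96-well plate and treated with one concentration of compound for 48 hours. Values below 10 were considered active.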 A number with no mark means an inactive call. The source made the active and inactive calls.
# Key:
# Assay in all cases: NCI-60 one-dose screen, 48 h (100 = growth as untreated, 0 = no growth, -100 = all killed)
# Details in all cases: 10 µM unless noted
# EKVX NSCLC = tested on: EKVX NSCLC
# SN12C renal = tested on: SN12C renal
# UO-31 renal = tested on: UO-31 renal
# TK-10 renal = tested on: TK-10 renal
# CAKI-1 renal = tested on: CAKI-1 renal
# A498 renal = tested on: A498 renal
# CCRF-CEM leukemia = tested on: CCRF-CEM leukemia
# MOLT-4 leukemia = tested on: MOLT-4 leukemia
# SR leukemia = tested on: SR leukemia
# RPMI-8226 leukemia = tested on: RPMI-8226 leukemia
# OVCAR-8 ovarian = tested on: OVCAR-8 ovarian
# OVCAR-5 ovarian = tested on: OVCAR-5 ovarian
# OVCAR-4 ovarian = tested on: OVCAR-4 ovarian
# SK-OV-3 ovarian = tested on: SK-OV-3 ovarian
# IGROV1 ovarian = tested on: IGROV1 ovarian
# OVCAR-3 ovarian = tested on: OVCAR-3 ovarian
# HS 578T breast = tested on: HS 578T breast
# NCI/ADR-RES ovarian = tested on: NCI/ADR-RES ovarian
# T-47D breast = tested on: T-47D breast
# ACHN renal = tested on: ACHN renal
Compound,growth (EKVX NSCLC) [%],growth (SN12C renal),growth (UO-31 renal),growth (TK-10 renal) [%],growth (CAKI-1 renal) [%],growth (A498 renal) [%],growth (CCRF-CEM leukemia),growth (MOLT-4 leukemia),growth (SR leukemia),growth (RPMI-8226 leukemia),growth (OVCAR-8 ovarian) [%],growth (OVCAR-5 ovarian) [%],growth (OVCAR-4 ovarian),growth (SK-OV-3 ovarian) [%],growth (IGROV1 ovarian),growth (OVCAR-3 ovarian),growth (HS 578T breast),growth (NCI/ADR-RES ovarian),growth (T-47D breast),growth (ACHN renal) [%]
c1coc([C@@H]2C[C@@H]3Cc4ccc5ccccc5c4N2O3)c1,103,108%,75%,88.6,84.7,90.2,79%,73.7%,88.8%,97.3%,99.4,90.8,92.4%,103,113%,114%,110%,99.8%,104%,
CC(c1cc(Cl)ccc1O)c1cc(Cl)ccc1O,41.1,39.5%,-7.88% (active),90.7,84.9,81.1,33.5%,52.1%,53.3%,20.9%,46.5,70.7,39.3%,27.3,-7.07% (active),28.2%,10.6%,-1.24% (active),89.9%,
COc1ccc(-c2c(-c3cc(OC)c(OC)c(OC)c3)noc2N)cc1,45.9,27.6%,41.7%,67.3,28.2,22.8,9.85% (active),13%,8.86% (active),10.9%,24.9,,38.8%,20.6,22.4%,-29.7% (active),30%,11.1%,61.2%,
CC1CC(C)/C(=N/NC(N)=O)C(C(O)CC2CCC(=O)NC2=O)C1 (stereo not given),33.6,18.9%,15.9%,53.9,35.5,71.1,15.6%,23%,48.5%,50.4%,,52.1,57.7%,49.2,30.1%,53.6%,10%,42.6%,42.5%,
Cc1nn(-c2ccccc2)c(Cl)c1C(CC(=O)c1ccc(Cl)cc1)CC(=O)c1ccc(Cl)cc1,94.8,85.2%,76.7%,104,76.4,66.9,,,,,,93.8,97.8%,91.8,101%,91.7%,97.3%,90.2%,85.8%,
Cc1ccsc1/C=C/C1=NCCCN1C,99.5,95.3%,80%,104,97.1,113,81%,,,100%,108,111,102%,103,101%,108%,115%,107%,93.9%,
Clc1ccccc1[C@@H]1C[C@@H]2Cc3cc(Br)c4ccccc4c3N1O2,70,44.3%,40.3%,63.6,40.4,15.7,,17.2%,3.11% (active),,61.1,70.9,49.9%,38.5,48.7%,-8.24% (active),28.4%,15.4%,65.3%,
Cc1c(NCc2nnc3n(Cc4ccccc4)c(=O)c4c5c(sc4n23)CCCC5)c(=O)n(-c2ccccc2)n1C,84.7,96.5%,71.4%,93.3,78,75.1,4.57% (active),52.7%,,97.5%,86.3,107,74.7%,120,79.2%,87.3%,90.7%,85.6%,84%,
Clc1ccc([C@@H]2C[C@@H]3Cc4cc(Br)c5ccccc5c4N2O3)c(Cl)c1,108,96.8%,64%,90.2,73.6,87,66.5%,78%,20.8%,89.3%,98.3,101,84.7%,79.5,79.4%,41.6%,92.3%,55.5%,96.9%,
COc1ccc2nc(-c3ccc(-n4cncc4-c4ccc(OC)c(N)c4)cc3)sc2c1,109,111%,70.1%,114,,,95.6%,66.3%,69.3%,88.2%,96.8,108,87%,117,113%,,101%,115%,102%,103
O=[P@@]1(c2ccccc2)O[C@H](COCc2ccccc2)[C@@H](OCc2ccccc2)[C@H](OCc2ccccc2)[C@H]1NCc1ccccc1,17.6,-39.4% (active),-7.83% (active),13.5,,,15.9%,0.343% (active),-2.72% (active),5.97% (active),23.7,11.8,,41.7,,18.6%,49.9%,12.5%,15.9%,10
COc1ccc2c(c1)nc(N)c1c3cc(OC)c(OC)cc3cn21,73.1,56.4%,49.8%,48.9,28.5,35.9,47.1%,76.4%,,42.8%,40.9,62.5,69.8%,43.9,65.4%,37.6%,,33.9%,64%,
Cn1c(=O)c2nc(SCc3ccccc3)n(C)c2n(C)c1=O,123,90.4%,98.3%,111,119,77.3,122%,106%,83.3%,117%,106,97.6,118%,99.2,139%,117%,104%,112%,98.4%,
O=C(Nc1ccc(C2=NCCCN2)cc1)Nc1ccc(C2=NCCCN2)cc1,64.1,94.8%,90.1%,109,79.3,77.4,73%,71.6%,69.8%,53.2%,89,101,64%,110,110%,99.4%,79.5%,94.4%,73.6%,
CC1SC(c2c(Cl)cccc2Cl)N(NC(=O)c2[nH]c3ccc(F)cc3c2-c2ccccc2)C1=O (stereo not given),41.8,33.9%,-17.6% (active),21.6,,,56.1%,69.1%,54.8%,,33.1,78.3,-54.7% (active),19.1,-6.28% (active),-62.2% (active),-8.04% (active),,2.88% (active),34.4
O=C(Nc1cccc([N+](=O)[O-])c1)c1cccc(C(=O)Nc2cccc([N+](=O)[O-])c2)c1,84.3,45.7%,56.7%,65.5,85.3,92.5,116%,99.3%,83.9%,65.9%,28.6,95.6,56.9%,68.6,,,9.17% (active),62.2%,68.4%,
COc1ccc(OC)c(/C=C/c2nc(=S)n(-c3ccc(Cl)cc3)[nH]2)c1,75.2,66.2%,47.1%,88.8,,,60.6%,52.8%,38.3%,,88.6,116,91.6%,73.5,40.1%,,98.7%,,72.5%,71.2
